These results are taken from PubChem BioAssay (EPA / NIEHS).

The structures appear in SMILES notation. Inconclusive results are not listed. Calls of active or inactive are those of the source. The calls were made as follows: active = hit-call score of the fitted dose curve at least 0.9, where 1 is the maximum; inconclusive = response in the unintended direction; inactive = score below 0.9.

The experiment in a line: Tanguay_ZF_120hpf_PE_legacy: (Legacy) Oregon State University Tanguay Lab 120 Hour Post-fertilization zebrafish Assay for Pericardial Edema (AID 2283640).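 As to AC50: potency for increased incidence of pericardial edema versus DMSO baseline.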 The protocol: Tanguay_ZF_120hpf_legacy is a whole embryo, multiplexed endpoint assay using zebrafish larvae exposed for 120 hours post fertilization on a 96-well plate.Tanguay_ZF_120hpf_PE_legacy is one of one assay component(s) measured or calculated from the Tanguay_ZF_120hpf_legacy assay. It is designed to make measurements of zebrafish development as detected with brightfield microscopy of developing zebrafish embryos.Data from the assay component Tanguay_ZF_120hpf_PE_legacy was analyzed into 1 assay endpoints. This assay endpoint, Tanguay_ZF_120hpf_PE_legacy, was analyzed in the positive analysis fitting direction relative to DMSO as the negative control and baseline of activity. Using a type of morphology reporter, gain-of-signal activity can be used to understand changes in developmentals as they relate to the whole embryo. To generalize the intended target to other relatable targets, this assay endpoint is annotated to the zebrafish development intended target family, where the subfamily is embryonic morphogenesis.
Zebrafish husbandry: Tropical 5D wild-type adult zebrafish were housed in at an approximate density of 1000 per 100 gallon tank at the Sinnhuber Aquatic Research Laboratory, Oregon State University, Corvallis, OR. Each tank was kept at standard laboratory conditions of 28C on a 14-h light/10-h dark photoperiod in fish water consisting of reverse osmosis water supplemented with a commercially available salt (Instant Ocean). Spawning funnels were placed into the tanks the night prior, and embryos were collected and staged. […] Ten microliters of each row of dilution plate 2 was added to 2 exposure plates. The final DMSO concentration used was 0.64% (vol/vol). Thirty-two embryos were also exposed to 5uM trimethyltin chloride (positive control). Plates were sealed to prevent evaporation and foil covered to reduce light exposure and kept in a 28C incubator. Embryos were statically exposed until 120 hpf. At 24 hpf, embryos were assessed for photomotor response using a custom photomotor response analysis tool (PRAT) and for developmental toxicity endpoints (MO24: mortality at 24 hpf, DP: developmental progression, SM: spontaneous movement, and NC: notochord distortion). At 120 hpf, locomotor activity was measured using Viewpoint Zebralab and assessed for 18 endpoints. Zebrafish acquisition and analysis program (ZAAP), a custom program designed to inventory, acquire, and manage zebrafish data, was used to collect developmental endpoints as either present or absent (i.e., binary responses were recorded). If mortality occurred for an embryo (at either 24 or 120 hpf), the non-mortality endpoints were not measured.
On to `CCCC(CCC)C(=O)O`, for which the outcome was inactive.

For `Cc1ncc([C@@H](CCCCCCc2ccc3c(n2)NCCC3)CC(=O)O)cn1`, the compound was called inactive.

`c1ccc2cc3ccccc3cc2c1`: the compound was called inactive.

As for `OC[C@H]1O[C@@](CO)(O[C@H]2O[C@H](CO)[C@@H](O)[C@H](O)[C@H]2O)[C@@H](O)[C@@H]1O`, the outcome was inactive.

As for `CCCCOC(=O)c1ccccc1`, the call was inactive.

Turning to `CCCCCCCC1CCC(=O)O1` (stereo not given), the compound was called inactive.

`C[C@]12C=CC(=O)C=C1CC[C@H]1[C@@H]3C[C@@H](O)[C@](O)(C(=O)CO)[C@@]3(C)C[C@H](O)[C@@]12F`: the result was inactive.

On to `COc1cc2c(c(OC)c1OC)-c1ccc(OC)c(=O)cc1[C@@H](NC(C)=O)CC2`, for which the AC50 is 26.2 µM (active).

With `CCCCN1C(=O)[C@@H]([C@H](O)C2CCCCC2)NC(=O)C12CCN(Cc1ccc(Oc3ccc(C(=O)O)cc3)cc1)CC2`, the result was inactive.

For `CCCCCCCCCC`, the compound was classed as inactive.

In the case of `OC(CCl)CCl`, the compound was classed as inactive.

For the compound `NNC(=O)c1ccncc1`, the compound was classed as inactive.

On to `Cc1nccn1-c1ccc(Sc2cccc(C3(C(N)=O)CCOCC3)c2)cc1`, for which the outcome was inactive.

As to `CCCCCCCCCCCCCCO`, the compound was classed as inactive.

Turning to `COCc1nnc(-c2ccc[n+]([O-])c2)n1-c1c(Cl)c(Cl)cc2[nH]c(=O)c(=O)[nH]c12`, the outcome was inactive.

Take `CCOc1ccc2[nH]cc(C(=O)NCc3ccccc3)c(=O)c2n1`: the outcome was inactive.

Take `CCCCCCOC(=O)CC(CC(=O)OCCCCCC)(OC(=O)CCC)C(=O)OCCCCCC`: the result was inactive.

As to `CCCc1ccccc1`, the call was inactive.

Take `CCc1ccc(O)c(C(C)(C)C)c1`: the outcome was inactive.

As for `CC(C)C(=O)Nc1ccc([N+](=O)[O-])c(C(F)(F)F)c1`, the outcome was inactive.

For `CC(C)c1nnc2ccc(-c3ocnc3-c3cc(F)ccc3F)cn12`, the compound was called inactive.

With `OCCNCCO`, the compound was classed as inactive.

Regarding `NC(=O)NN=Cc1ccc([N+](=O)[O-])o1`, the outcome was inactive.

For the compound `O=C(O)c1ccc2c(c1)nc(C(=O)NC1CCN(C3CC3)CC1)n2Cc1cc(-c2ccc(Cl)s2)on1`, the call was inactive.

For `CC[C@H](C)C(=O)O[C@H]1C[C@H](O)C=C2C=C[C@H](C)[C@H](CC[C@@H](O)C[C@@H](O)CC(=O)O)[C@H]21`, the result was inactive.

Consider `O=C(O)c1cccc(C(=O)O)c1`, for which the compound was classed as inactive.

Consider `CC1(C)C(=O)N(Cl)C(=O)N1Cl`, for which the result was inactive.

For the compound `COS(C)(=O)=O`, the result was inactive.

`OC[C@H]1O[C@@H]2O[C@H]3[C@H](O)[C@@H](O)[C@@H](O[C@H]4[C@H](O)[C@@H](O)[C@@H](O[C@H]5[C@H](O)[C@@H](O)[C@@H](O[C@H]6[C@H](O)[C@@H](O)[C@@H](O[C@H]7[C@H](O)[C@@H](O)[C@@H](O[C@H]1[C@H](O)[C@H]2O)O[C@@H]7CO)O[C@@H]6CO)O[C@@H]5CO)O[C@@H]4CO)O[C@@H]3CO`: the result was inactive.

With `OCC(CO)(CO)CO`, the compound was called inactive.

Regarding `NC(=O)N1c2ccccc2C=Cc2ccccc21`, the compound was classed as inactive.

In the case of `CC(C)CCCCCCOC(=O)C1CCCCC1C(=O)OCCCCCCC(C)C` (stereo not given), the result was inactive.

`COc1cc(C(C)C)c2c(c1)S(=O)(=O)N(COc1cc(=O)n3cccc(OCCN4CCCCC4)c3n1)C2=O`: the AC50 was 20 µM (active).

Consider `CCCOc1ccc(S(=O)(=O)N2CCN(CC)CC2)cc1-c1nc2c(CC)n(Cc3ccccn3)nc2c(=O)[nH]1`, for which the call was inactive.

`CCCCCCCCCCCCCCCCOS(=O)(=O)O`: the compound was called inactive.

Take `CCCCCOC(C)=O`: the compound was classed as inactive.

Turning to `Cn1cc[nH]c1=S`, the compound was called inactive.

Take `CCN(CC)C(=S)SSC(=S)N(CC)CC`: the AC50 was 1.22 µM (active).

Regarding `O=C(O)[C@H](O)[C@@H](O)C(=O)O`, the result was inactive.

Take `CCCCC(CC)C(=O)OCCOCCOCCOC(=O)C(CC)CCCC` (stereo not given): the compound was called inactive.
